Assay results from article PMC7862700, “An all-to-all approach to the identification of sequence-specific readers for epigenetic DNA modifications on cytosine”.

Experiments:
Assay in all cases: DAPPL (digital affinity profiling via proximity ligation, sequencing); 10 mM Tris-HCl pH 7.5, 50 mM NaCl, 1 mM DTT, 4% glycerol, room temperature, 30 min; GST-TFs on glutathione beads, 16-mer random dsDNA library, 0.1% formaldehyde crosslink after washing; high values mean tight binding
FEV = biological target: T1, FEV (Homo sapiens, UniProt Q99581 1-238); details: protein: recombinant; tags: N-terminal GST; dsDNA, one strand shown
T1 sequence: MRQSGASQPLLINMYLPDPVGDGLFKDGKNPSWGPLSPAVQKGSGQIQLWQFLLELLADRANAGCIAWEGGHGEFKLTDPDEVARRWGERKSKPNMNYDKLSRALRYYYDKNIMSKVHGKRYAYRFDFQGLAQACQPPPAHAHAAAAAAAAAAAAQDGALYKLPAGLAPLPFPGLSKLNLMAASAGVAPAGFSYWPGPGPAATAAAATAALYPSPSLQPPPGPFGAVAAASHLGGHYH
Method in brief: (§1)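 In yeast, human transcription factors were expressed with a GST fusion, then pulled down on glutathione beads and given DNA barcodes. Pooled with a tag-only sample, they were exposed to 200 nmole of a 16-mer random double-stranded DNA library (Tris/NaCl/DTT/glycerol buffer, room temperature, 30 min), washed, crosslinked with 0.1% formaldehyde, proximity-ligated using BsaI/T4 ligase for 1 h at 37 °C, PCR-amplified and read on an Illumina NextSeq500. Each hexamer's frequency of reads for a factor, divided by the matching frequency for the tag-only sample, gives the binding signal.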

ETV5 = ETV5 (Homo sapiens, UniProt P41161 1-510); details: protein: recombinant; tags: N-terminal GST; dsDNA, one strand shown
Chain of ETV5 (P41161 whole entry): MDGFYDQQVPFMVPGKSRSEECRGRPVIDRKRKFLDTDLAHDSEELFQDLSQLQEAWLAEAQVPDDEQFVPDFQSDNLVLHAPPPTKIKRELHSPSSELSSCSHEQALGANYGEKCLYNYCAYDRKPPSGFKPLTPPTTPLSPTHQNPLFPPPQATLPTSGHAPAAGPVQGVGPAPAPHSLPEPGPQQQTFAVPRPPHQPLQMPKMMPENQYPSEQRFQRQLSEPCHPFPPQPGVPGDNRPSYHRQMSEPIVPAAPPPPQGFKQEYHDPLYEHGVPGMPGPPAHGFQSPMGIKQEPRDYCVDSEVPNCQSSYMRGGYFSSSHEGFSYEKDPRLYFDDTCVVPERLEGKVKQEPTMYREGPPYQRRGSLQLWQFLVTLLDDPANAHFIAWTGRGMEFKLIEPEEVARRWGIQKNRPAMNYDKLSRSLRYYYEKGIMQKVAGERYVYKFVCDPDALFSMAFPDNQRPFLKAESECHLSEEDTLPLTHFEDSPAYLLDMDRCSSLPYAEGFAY
Method in brief: as §1

HSF1 = HSF1 (Homo sapiens, UniProt Q00613 1-529); details: protein: recombinant; tags: N-terminal GST; chain copies: 3; dsDNA, one strand shown
Chain of HSF1 (Q00613 whole entry): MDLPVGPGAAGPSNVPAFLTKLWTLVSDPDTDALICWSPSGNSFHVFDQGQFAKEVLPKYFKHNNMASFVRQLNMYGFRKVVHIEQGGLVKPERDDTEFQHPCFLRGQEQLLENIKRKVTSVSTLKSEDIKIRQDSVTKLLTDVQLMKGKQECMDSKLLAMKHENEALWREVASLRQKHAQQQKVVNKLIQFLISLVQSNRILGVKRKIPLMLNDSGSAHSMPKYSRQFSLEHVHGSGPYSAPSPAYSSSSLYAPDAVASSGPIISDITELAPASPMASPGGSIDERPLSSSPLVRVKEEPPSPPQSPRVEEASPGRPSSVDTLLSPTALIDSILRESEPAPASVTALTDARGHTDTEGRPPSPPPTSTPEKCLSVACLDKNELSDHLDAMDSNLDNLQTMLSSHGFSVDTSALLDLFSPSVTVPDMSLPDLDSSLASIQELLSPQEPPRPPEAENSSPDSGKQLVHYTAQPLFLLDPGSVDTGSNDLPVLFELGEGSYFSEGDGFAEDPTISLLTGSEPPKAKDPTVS
Method in brief: as §1

SPIC = biological target: T2, SPIC (Homo sapiens, UniProt Q8N5J4 1-248); details: protein: recombinant; tags: N-terminal GST; dsDNA, one strand shown
T2 sequence: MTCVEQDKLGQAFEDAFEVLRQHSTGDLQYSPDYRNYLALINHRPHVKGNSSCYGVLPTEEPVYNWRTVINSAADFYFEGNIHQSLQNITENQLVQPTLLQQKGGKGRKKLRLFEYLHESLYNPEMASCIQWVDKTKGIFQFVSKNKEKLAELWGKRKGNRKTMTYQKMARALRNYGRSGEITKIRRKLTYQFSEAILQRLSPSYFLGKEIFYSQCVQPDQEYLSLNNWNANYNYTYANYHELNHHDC
Method in brief: as §1

ELF4 = ELF4 (Homo sapiens, UniProt Q99607 1-663); details: protein: recombinant; tags: N-terminal GST; dsDNA, one strand shown
Chain of ELF4 (Q99607 whole entry): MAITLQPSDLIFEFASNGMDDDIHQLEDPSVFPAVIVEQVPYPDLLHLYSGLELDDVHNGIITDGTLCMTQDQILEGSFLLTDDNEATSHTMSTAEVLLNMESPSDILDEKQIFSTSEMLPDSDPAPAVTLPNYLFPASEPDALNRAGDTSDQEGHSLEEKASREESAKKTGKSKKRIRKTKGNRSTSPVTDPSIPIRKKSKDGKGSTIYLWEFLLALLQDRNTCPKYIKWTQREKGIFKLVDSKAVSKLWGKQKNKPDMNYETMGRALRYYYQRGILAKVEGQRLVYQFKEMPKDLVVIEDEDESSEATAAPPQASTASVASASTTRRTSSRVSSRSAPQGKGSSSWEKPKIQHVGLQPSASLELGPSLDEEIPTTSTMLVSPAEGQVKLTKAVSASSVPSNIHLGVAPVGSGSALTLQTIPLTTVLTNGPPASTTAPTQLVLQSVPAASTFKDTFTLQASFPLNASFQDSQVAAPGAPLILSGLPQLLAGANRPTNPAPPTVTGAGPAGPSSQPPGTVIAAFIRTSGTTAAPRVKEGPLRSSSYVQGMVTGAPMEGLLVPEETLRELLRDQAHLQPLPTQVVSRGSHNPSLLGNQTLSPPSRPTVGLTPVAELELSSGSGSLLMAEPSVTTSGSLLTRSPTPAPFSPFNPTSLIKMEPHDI
Method in brief: as §1

ETV2 = biological target: T3, ETV2 (Homo sapiens, UniProt O00321 1-342); details: protein: recombinant; tags: N-terminal GST; dsDNA, one strand shown
T3 sequence: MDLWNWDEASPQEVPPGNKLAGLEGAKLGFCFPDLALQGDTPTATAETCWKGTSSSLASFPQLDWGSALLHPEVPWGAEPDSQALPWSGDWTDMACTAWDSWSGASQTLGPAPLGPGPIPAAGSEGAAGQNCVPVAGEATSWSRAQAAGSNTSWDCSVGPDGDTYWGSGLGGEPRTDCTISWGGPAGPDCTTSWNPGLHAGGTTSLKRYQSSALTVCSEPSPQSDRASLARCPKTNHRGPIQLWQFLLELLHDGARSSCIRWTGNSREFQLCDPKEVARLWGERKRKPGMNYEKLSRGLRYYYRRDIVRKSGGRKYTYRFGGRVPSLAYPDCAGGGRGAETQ
Method in brief: as §1

ELF3 = biological target: T4, ELF3 (Homo sapiens, UniProt P78545 1-371); details: protein: recombinant; tags: N-terminal GST; dsDNA, one strand shown
T4 sequence: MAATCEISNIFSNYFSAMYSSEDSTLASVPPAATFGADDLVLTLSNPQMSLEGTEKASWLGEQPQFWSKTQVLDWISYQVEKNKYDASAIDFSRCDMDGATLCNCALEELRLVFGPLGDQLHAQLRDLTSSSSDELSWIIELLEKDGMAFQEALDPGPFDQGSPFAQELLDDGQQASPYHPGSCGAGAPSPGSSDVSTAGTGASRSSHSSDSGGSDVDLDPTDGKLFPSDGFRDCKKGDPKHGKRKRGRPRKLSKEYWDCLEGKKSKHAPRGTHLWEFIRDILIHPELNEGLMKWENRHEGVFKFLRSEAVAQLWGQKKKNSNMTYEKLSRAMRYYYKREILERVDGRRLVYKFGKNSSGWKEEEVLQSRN
Method in brief: as §1

ETV1 = ETV1 (Homo sapiens, UniProt P50549 1-477); details: protein: recombinant; tags: N-terminal GST; dsDNA, one strand shown
Chain of ETV1 (P50549 whole entry): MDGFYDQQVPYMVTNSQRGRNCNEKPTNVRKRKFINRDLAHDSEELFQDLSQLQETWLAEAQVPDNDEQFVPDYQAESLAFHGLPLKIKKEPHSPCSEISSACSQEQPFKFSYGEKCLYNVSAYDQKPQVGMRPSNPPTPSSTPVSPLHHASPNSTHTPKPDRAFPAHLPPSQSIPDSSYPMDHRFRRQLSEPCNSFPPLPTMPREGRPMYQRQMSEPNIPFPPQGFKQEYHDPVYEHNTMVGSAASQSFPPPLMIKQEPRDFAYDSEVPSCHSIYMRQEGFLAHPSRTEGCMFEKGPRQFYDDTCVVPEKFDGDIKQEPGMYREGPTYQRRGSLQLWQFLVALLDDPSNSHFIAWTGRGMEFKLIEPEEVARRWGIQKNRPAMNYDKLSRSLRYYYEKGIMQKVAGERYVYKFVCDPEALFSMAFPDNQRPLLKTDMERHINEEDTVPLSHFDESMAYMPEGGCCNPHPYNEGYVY
Method in brief: as §1

CRX = CRX (Homo sapiens, UniProt O43186 1-299); details: protein: recombinant; tags: N-terminal GST; dsDNA, one strand shown
Chain of CRX (O43186 whole entry): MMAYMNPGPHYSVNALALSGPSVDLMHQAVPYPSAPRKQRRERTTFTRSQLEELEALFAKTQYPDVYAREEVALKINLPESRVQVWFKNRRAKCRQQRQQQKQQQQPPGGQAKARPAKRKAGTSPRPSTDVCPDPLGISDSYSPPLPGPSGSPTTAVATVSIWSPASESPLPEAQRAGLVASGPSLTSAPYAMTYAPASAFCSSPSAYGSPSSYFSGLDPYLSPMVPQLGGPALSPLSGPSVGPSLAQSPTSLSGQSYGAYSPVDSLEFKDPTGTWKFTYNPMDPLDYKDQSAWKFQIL
Method in brief: as §1

ELK4 = biological target: T5, ELK4 (Homo sapiens, UniProt P28324-2 1-405); details: protein: recombinant; tags: N-terminal GST; dsDNA, one strand shown
T5 sequence: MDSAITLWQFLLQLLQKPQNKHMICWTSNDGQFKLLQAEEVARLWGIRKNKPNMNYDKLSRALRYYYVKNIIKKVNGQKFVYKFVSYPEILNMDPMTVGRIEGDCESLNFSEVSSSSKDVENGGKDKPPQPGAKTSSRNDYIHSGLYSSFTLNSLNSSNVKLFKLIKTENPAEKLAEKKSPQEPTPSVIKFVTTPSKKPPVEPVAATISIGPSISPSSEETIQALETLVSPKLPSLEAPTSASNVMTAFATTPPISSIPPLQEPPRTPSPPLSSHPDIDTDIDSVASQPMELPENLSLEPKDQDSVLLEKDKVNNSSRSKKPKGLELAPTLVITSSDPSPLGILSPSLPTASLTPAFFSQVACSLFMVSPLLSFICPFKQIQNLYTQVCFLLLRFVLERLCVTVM
Method in brief: as §1

Sequence | binding signal (FEV) | binding signal (ETV5) | binding signal (HSF1) | binding signal (SPIC) | binding signal (ELF4) | binding signal (ETV2) | binding signal (ELF3) | binding signal (ETV1) | binding signal (CRX) | binding signal (ELK4)
GTTTTC | 1.21 fold enrichment (6-mer frequency, TF over GST control) | 1.24 fold enrichment (6-mer frequency, TF over GST control) | 1.13 fold enrichment (6-mer frequency, TF over GST control) | 1.1 fold enrichment (6-mer frequency, TF over GST control) | 1.2 fold enrichment (6-mer frequency, TF over GST control) | 1.25 fold enrichment (6-mer frequency, TF over GST control) | 1.32 fold enrichment (6-mer frequency, TF over GST control) | 1.13 fold enrichment (6-mer frequency, TF over GST control) | – | –
CTAGGC | 1.16 fold enrichment (6-mer frequency, TF over GST control) | 1.06 fold enrichment (6-mer frequency, TF over GST control) | 1.22 fold enrichment (6-mer frequency, TF over GST control) | 1.15 fold enrichment (6-mer frequency, TF over GST control) | 1.16 fold enrichment (6-mer frequency, TF over GST control) | 1.21 fold enrichment (6-mer frequency, TF over GST control) | – | 1.04 fold enrichment (6-mer frequency, TF over GST control) | 1.17 fold enrichment (6-mer frequency, TF over GST control) | –
TGTTCG | 1.01 fold enrichment (6-mer frequency, TF over GST control) | 1.06 fold enrichment (6-mer frequency, TF over GST control) | 1.6 fold enrichment (6-mer frequency, TF over GST control) | 1.15 fold enrichment (6-mer frequency, TF over GST control) | – | – | 1.17 fold enrichment (6-mer frequency, TF over GST control) | 1.05 fold enrichment (6-mer frequency, TF over GST control) | 1.06 fold enrichment (6-mer frequency, TF over GST control) | 1.01 fold enrichment (6-mer frequency, TF over GST control)
TCATAA | – | 1.06 fold enrichment (6-mer frequency, TF over GST control) | 1.14 fold enrichment (6-mer frequency, TF over GST control) | 1.12 fold enrichment (6-mer frequency, TF over GST control) | – | – | – | 1.07 fold enrichment (6-mer frequency, TF over GST control) | 1.38 fold enrichment (6-mer frequency, TF over GST control) | 1.09 fold enrichment (6-mer frequency, TF over GST control)
AAATCG | 1 fold enrichment (6-mer frequency, TF over GST control) | 1.04 fold enrichment (6-mer frequency, TF over GST control) | 1.18 fold enrichment (6-mer frequency, TF over GST control) | 1 fold enrichment (6-mer frequency, TF over GST control) | 1.11 fold enrichment (6-mer frequency, TF over GST control) | – | 1.03 fold enrichment (6-mer frequency, TF over GST control) | 1.05 fold enrichment (6-mer frequency, TF over GST control) | 1.26 fold enrichment (6-mer frequency, TF over GST control) | –
TCATCG | – | 1 fold enrichment (6-mer frequency, TF over GST control) | 1.12 fold enrichment (6-mer frequency, TF over GST control) | 1.05 fold enrichment (6-mer frequency, TF over GST control) | – | – | – | 1.03 fold enrichment (6-mer frequency, TF over GST control) | 1.05 fold enrichment (6-mer frequency, TF over GST control) | 1.05 fold enrichment (6-mer frequency, TF over GST control)
AGACTT | 1.05 fold enrichment (6-mer frequency, TF over GST control) | 1.05 fold enrichment (6-mer frequency, TF over GST control) | 1.15 fold enrichment (6-mer frequency, TF over GST control) | 1.08 fold enrichment (6-mer frequency, TF over GST control) | 1.02 fold enrichment (6-mer frequency, TF over GST control) | – | 1.13 fold enrichment (6-mer frequency, TF over GST control) | – | 1.24 fold enrichment (6-mer frequency, TF over GST control) | –
TGGAAA | 1.03 fold enrichment (6-mer frequency, TF over GST control) | 1.14 fold enrichment (6-mer frequency, TF over GST control) | 2.23 fold enrichment (6-mer frequency, TF over GST control) | 1.17 fold enrichment (6-mer frequency, TF over GST control) | 1.12 fold enrichment (6-mer frequency, TF over GST control) | – | 1.15 fold enrichment (6-mer frequency, TF over GST control) | 1.11 fold enrichment (6-mer frequency, TF over GST control) | 1.23 fold enrichment (6-mer frequency, TF over GST control) | –
CGAGCT | 1.03 fold enrichment (6-mer frequency, TF over GST control) | 1.01 fold enrichment (6-mer frequency, TF over GST control) | 1.24 fold enrichment (6-mer frequency, TF over GST control) | 1.25 fold enrichment (6-mer frequency, TF over GST control) | 1.07 fold enrichment (6-mer frequency, TF over GST control) | 1.05 fold enrichment (6-mer frequency, TF over GST control) | – | 1.15 fold enrichment (6-mer frequency, TF over GST control) | 1.04 fold enrichment (6-mer frequency, TF over GST control) | –
TAACAG | 1.05 fold enrichment (6-mer frequency, TF over GST control) | 1.04 fold enrichment (6-mer frequency, TF over GST control) | 1.02 fold enrichment (6-mer frequency, TF over GST control) | – | 1.09 fold enrichment (6-mer frequency, TF over GST control) | 1.02 fold enrichment (6-mer frequency, TF over GST control) | 1.09 fold enrichment (6-mer frequency, TF over GST control) | 1.09 fold enrichment (6-mer frequency, TF over GST control) | 1.3 fold enrichment (6-mer frequency, TF over GST control) | 1.12 fold enrichment (6-mer frequency, TF over GST control)
CAAAGC | 1.14 fold enrichment (6-mer frequency, TF over GST control) | 1.05 fold enrichment (6-mer frequency, TF over GST control) | 1.04 fold enrichment (6-mer frequency, TF over GST control) | – | 1.05 fold enrichment (6-mer frequency, TF over GST control) | 1.09 fold enrichment (6-mer frequency, TF over GST control) | 1.03 fold enrichment (6-mer frequency, TF over GST control) | 1.08 fold enrichment (6-mer frequency, TF over GST control) | 1.3 fold enrichment (6-mer frequency, TF over GST control) | 1.24 fold enrichment (6-mer frequency, TF over GST control)
GTAATC | 1.1 fold enrichment (6-mer frequency, TF over GST control) | 1.22 fold enrichment (6-mer frequency, TF over GST control) | 1.92 fold enrichment (6-mer frequency, TF over GST control) | – | 1.14 fold enrichment (6-mer frequency, TF over GST control) | 1.11 fold enrichment (6-mer frequency, TF over GST control) | 1.21 fold enrichment (6-mer frequency, TF over GST control) | 1.02 fold enrichment (6-mer frequency, TF over GST control) | 3.14 fold enrichment (6-mer frequency, TF over GST control) | 1.16 fold enrichment (6-mer frequency, TF over GST control)
TTCATA | 1.12 fold enrichment (6-mer frequency, TF over GST control) | 1.1 fold enrichment (6-mer frequency, TF over GST control) | 1.05 fold enrichment (6-mer frequency, TF over GST control) | – | 1.19 fold enrichment (6-mer frequency, TF over GST control) | 1.06 fold enrichment (6-mer frequency, TF over GST control) | 1.24 fold enrichment (6-mer frequency, TF over GST control) | 1.24 fold enrichment (6-mer frequency, TF over GST control) | 1.2 fold enrichment (6-mer frequency, TF over GST control) | 1.2 fold enrichment (6-mer frequency, TF over GST control)
CAGATT | 1 fold enrichment (6-mer frequency, TF over GST control) | 1 fold enrichment (6-mer frequency, TF over GST control) | 1.75 fold enrichment (6-mer frequency, TF over GST control) | – | 1.06 fold enrichment (6-mer frequency, TF over GST control) | 1.02 fold enrichment (6-mer frequency, TF over GST control) | 1.06 fold enrichment (6-mer frequency, TF over GST control) | 1.03 fold enrichment (6-mer frequency, TF over GST control) | 2.1 fold enrichment (6-mer frequency, TF over GST control) | 1.01 fold enrichment (6-mer frequency, TF over GST control)
CTTTCG | 1.26 fold enrichment (6-mer frequency, TF over GST control) | 1.27 fold enrichment (6-mer frequency, TF over GST control) | 1.65 fold enrichment (6-mer frequency, TF over GST control) | – | 1.19 fold enrichment (6-mer frequency, TF over GST control) | 1.3 fold enrichment (6-mer frequency, TF over GST control) | 1.4 fold enrichment (6-mer frequency, TF over GST control) | 1.36 fold enrichment (6-mer frequency, TF over GST control) | 1.37 fold enrichment (6-mer frequency, TF over GST control) | 1.4 fold enrichment (6-mer frequency, TF over GST control)
